Source: PubChem BioAssay
nsP2pro primary – CHIKV nsP2 protease inhibition, primary qHTS. Q8JUX6. FRET peptide cleavage, nsP2pro, fluorescence 1 h. Potency, µM (top dose mostly 24.9 µM), hits mostly inhibitors. 31,000 tested, 1.1% active; note: nearly all actives have a fitted effect of over 60% in size
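FRET cleavage of 2.5 uM peptide 2 by 150 nM CHIKV protease domain at pH 8.0 (Tris, Tween 20). Compounds at 7 concentrations (up to 25 uM) preincubated 15 min. Fluorescence read after 1 h at room temperature.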
CHIKV nsP2 cell – inhibits CHIKV nsP2 protease in cells | shares compounds with nsP2pro primary | cell-based CHIKV nsP2 protease reporter assay | Potency, µM (titrated, usually from 51.1 µM), actives largely listed as inhibitors | 450 tested, 10% active | AID 1964100; note: nearly all actives have a fitted effect of over 70% in size
NSP2 full ctr – selectivity test for CHIKV nsP2 protease inhibitors: full-length NSP2. 410 tested, 39% active. shares compounds with nsP2pro primary. AID 1964101. Full-length CHIKV NSP2 protease enzymatic counterscreen. Potency, µM (titrated, usually from 50.7 µM), hits mostly inhibitors; note: nearly all actives have a fitted effect of over 65% in size
Furin counter – inhibits human furin in a CHIKV nsP2 protease selectivity counterscreen | AID 1964102 | Potency, µM (series often up to 50.6 µM), usual class: inhibitors | 410 tested, 6% active | shares compounds with nsP2pro primary | Recombinant human furin enzymatic counterscreen, fluorogenic substrate
NS23 peptide cs – nsP2pro inhibition on native NS2/3 peptide substrate | 410 tested, 34% active | Potency, µM (series often up to 51 µM), most hits filed as inhibitors | shares compounds with nsP2pro primary | Purified CHIKV nsP2 protease, endogenous NS2/3 peptide cleavage; note: nearly all actives have a fitted effect of over 55% in size
Papain cs – inhibits papain in a CHIKV nsP2 protease selectivity counterscreen; shares compounds with nsP2pro primary; purified papain protease activity, enzymatic inhibition; Potency, µM (doses to about 51 µM), actives largely listed as inhibitors; 410 tested, 5% active
nsP2pro conf qHTS – CHIKV nsP2 protease inhibition, confirmatory qHTS | shares compounds with nsP2pro primary | CHIKV nsP2 protease enzymatic activity, qHTS | Potency, µM (highest dose often 25.5 µM), usual class: inhibitors | 410 tested, 43% active; note: nearly all actives have a fitted effect of over 75% in size
HCV NS3 counter – inhibits HCV NS3/4A protease in an nsP2pro selectivity counterscreen; HCV NS3/4A protease biochemical counterscreen; shares compounds with nsP2pro primary; 410 tested, 20% active; Potency, µM (doses to about 50.9 µM), hits mostly inhibitors; AID 1964106; note: nearly all actives have a fitted effect of over 55% in size
A number is an active result; 0 = inactive; ? = inconclusive; ! = not confirmed by another sample. The entries come from a sample that favours hits as a whole. Calls come from the whole dose curve.

SMILES	nsP2pro primary	others
O=C(NCc1ccc(S(=O)(=O)c2cccc(C(F)(F)F)c2)cc1)c1cnc2[nH]ncc2c1	0
CC(C)NC(=O)OC[C@H]1C[C@@H]2CCN1C[C@@H]2c1cc(C2CCCC2)nc(-c2ccncc2)n1	5µM	CHIKV nsP2 cell=0;NSP2 full ctr=6.5µM;Furin counter=?;NS23 peptide cs=18µM;Papain cs=0;nsP2pro conf qHTS=8µM;HCV NS3 counter=10µM
OC[C@H]1O[C@@H](c2ccc(F)c(Cc3cc4ccccc4s3)c2)[C@H](O)[C@@H](O)[C@@H]1O	0
CCNC(=O)N[C@@H]1C=C[C@@H](c2c(C)nn(-c3ccc(F)cc3)c2C)C1	0
CCCCCCCCCCCCCCCC(=O)OCC(=O)[C@@]1(O)[C@H](C)C[C@H]2[C@@H]3CCC4=CC(=O)C=C[C@]4(C)[C@@]3(F)[C@@H](O)C[C@@]21C	0
CC(=O)N[C@H](CC(C)C)c1nc(-c2ccc(C)nn2)no1	0
COc1ccc2nc(-c3ccc(OC)c(OC)c3)sc2c1	0
CNS(=O)(=O)Cc1ccc2[nH]cc(CCN(C)C)c2c1	0
C=C1/C(=C/C=C2\CCC[C@]3(C)[C@@H]([C@H](C)CC[C@@H](O)C(C)C)CC[C@@H]23)C[C@@H](O)C[C@@H]1O	0
Cc1ccc(C#Cc2cc(-c3nn(-c4nc(C(=O)O)cs4)c(CC4CC4)c3Cc3ccc(S(N)(=O)=O)c(F)c3)ccc2F)o1	4µM	CHIKV nsP2 cell=0.13µM;NSP2 full ctr=?;Furin counter=0;NS23 peptide cs=0;Papain cs=23µM;nsP2pro conf qHTS=0;HCV NS3 counter=0
O=C(NCC(F)(F)F)c1cc(C2CCN(C(=O)c3cc(-c4ccco4)[nH]n3)CC2)[nH]n1	1.1µM	CHIKV nsP2 cell=0
O=C(NC1CCCCC1)O[C@@H]1CO[C@H]2[C@@H]1OC[C@@H]2n1nnnc1SCc1ccco1	0.45µM	CHIKV nsP2 cell=0;NSP2 full ctr=2.9µM;Furin counter=?;NS23 peptide cs=6.5µM;Papain cs=0;nsP2pro conf qHTS=0.9µM;HCV NS3 counter=?
Oc1ccc(NCc2ccccc2OCc2ccc(Cl)cc2)cc1	2.39µM	CHIKV nsP2 cell=11.6µM;NSP2 full ctr=13µM;Furin counter=0;NS23 peptide cs=?;Papain cs=0;nsP2pro conf qHTS=?;HCV NS3 counter=13µM
O=C(NCC(F)(F)F)c1cn2cc(-c3ccc(C(F)(F)F)cc3)sc2n1	0
CCN(CC)Cc1ccc(C(=O)N(CCc2ccccc2OC)[C@@H]2CCNC2)cc1	?	CHIKV nsP2 cell=0;NSP2 full ctr=6.3µM;Furin counter=0;NS23 peptide cs=0;Papain cs=0;nsP2pro conf qHTS=?;HCV NS3 counter=?
O=[N+]([O-])c1ccc(CNc2ccc([S+](=O)([O-])Nc3nccs3)cc2)c(O)c1	0
CCC(c1ccccc1)c1c(O)c2ccccc2oc1=O (configuration not stated)	0
C[C@@H]1[C@H](c2c(F)ccc(F)c2F)C[C@H](NC(=O)c2cnc3c(c2)C[C@@]2(C3)C(=O)Nc3ncccc32)C(=O)N1CC(F)(F)F	0
CS(=O)(=O)c1cccc(CNc2nc(Nc3ccc4c(c3)CCC(=O)N4)ncc2C(F)(F)F)c1	0
Cc1cccc2nc(-c3ccco3)c(Nc3ccc4c(c3)OCO4)n12	0
CC(Nc1nc(-c2ccccc2C(F)(F)F)nc2ccccc12)c1ccc(-c2cccc(C(F)(F)F)c2)cc1 (configuration not stated)	0
CCC(CC)c1cc([C@H]2CN3CC[C@H]2C[C@@H]3CNC2CCN(C)CC2)nc(-c2ccncc2)n1	0
N#Cc1ccc(-c2ccc(CNc3ccc(N4CCC(C(F)(F)F)CC4)cc3)o2)cc1	2.8µM	CHIKV nsP2 cell=0;NSP2 full ctr=?;Furin counter=0;NS23 peptide cs=0;Papain cs=0;nsP2pro conf qHTS=?;HCV NS3 counter=?
CC[C@H](C)/C=C(C)/C=C/C1=CC2=CC(=O)[C@]3(C)OC(=O)[C@@H](C(C)=O)[C@@H]3C2=CO1	?	CHIKV nsP2 cell=0;NSP2 full ctr=?;Furin counter=0;NS23 peptide cs=?;Papain cs=0;nsP2pro conf qHTS=?;HCV NS3 counter=0
O=C1c2c(O)cccc2Cc2cccc(O)c21	0
SMILES	nsP2pro primary	others
O=C(Nc1ccccc1F)N1CC(Oc2ccc(-c3noc(-c4ccccc4)n3)cc2)C1	0
COc1ccc(C2OCC3C(c4cc(OC)c5c(c4)OCO5)OCC23)cc1OC (configuration not stated)	0
O=C(NCCC1=CCCCC1)c1c(-c2cncnc2)cc(=O)n2c1CCCC2	0
N#Cc1ccc(-c2ccc(CNc3ccc(N4CCN5CCCCC5C4)cc3)o2)cc1 (configuration not stated)	0
Cc1ccsc1CN1CCc2nc(Nc3ccccc3)ncc2C1	0
COC(=O)CC(O)C1OC(c2ccccc2)C(O)C1O (configuration not stated)	0
COCC(=O)N[C@@H]1CCC[C@@H](C(=O)NC2CC2)CC(=O)N(C)C1	0
Cc1sc2c(c1C)c(=O)n(Cc1ccccc1)c(=O)n2Cc1ccc(F)cc1	0
Cc1noc(C)c1S(=O)(=O)Nc1cnccc1C(=O)Nc1nc(-c2ccccc2)cs1	0
Oc1ccc(CNc2ccccc2C(F)(F)F)c2cccnc12	0
CC=CC1=C(C(=O)O)N2C(=O)[C@@H](NC(=O)[C@H](N)c3ccc(O)cc3)[C@H]2SC1	0
Cc1ccc(C)c(N2CCN(C(c3ccc(F)cc3)c3nnc(-c4ccccc4)o3)CC2)c1 (configuration not stated)	?	CHIKV nsP2 cell=0;NSP2 full ctr=21µM;Furin counter=0;NS23 peptide cs=?;Papain cs=0;nsP2pro conf qHTS=?;HCV NS3 counter=12µM
C#CCNC(=O)C1CCc2nnc(CNC(=O)Nc3cccnc3)n21 (configuration not stated)	0
O=C(O)c1cc(O)c2c(c1)C(=O)c1cccc(O)c1C2=O	?	CHIKV nsP2 cell=0;NSP2 full ctr=0;Furin counter=0;NS23 peptide cs=0;Papain cs=?;nsP2pro conf qHTS=0;HCV NS3 counter=0
O[C@H]1CC[C@@H](Cc2cc(-c3ccccn3)on2)O[C@@H]1CN(Cc1ccccc1)Cc1ccccc1	0
CC(=O)NCC(=O)N1CCC(c2cc(-c3ccc(F)cc3)n[nH]2)CC1	0
CCC(C)/C=C(C)/C=C/C1=CC2=C(Cl)C(=O)C(C)(OC(C)=O)C(=O)C2=CN1C(CCC(=O)O)C(=O)O (configuration not stated)	0
COC(=O)c1cccc(-n2c(CCC(=O)O)ccc2-c2cccs2)c1	8.9µM	CHIKV nsP2 cell=0
O=C(NC1CCCN(CCn2nc3n(c2=O)CCCC3)C1)c1ccccc1Cl (configuration not stated)	0
CCc1cc(N2CCC(NCCc3cccc(Cl)c3)CC2)nc(C)n1	0
